“And” between values parts separate entries of the source, which are not always exact repeats. Equal values may be shown once. Results filed as inconclusive are left out. Where a call stands in place of a potency, no number is given. Values without a mark were called inactive. The source made the active and inactive calls. Calls come from the whole dose curve; as a rule, active = well fitted cell-killing curve with a large enough effect in the repeat runs; inconclusive = weak or mixed curves; inactive = flat fitted curve, though single readings scatter.
Potency is the fitted concentration of half-maximal effect.

A short description of this test: qHTS assay to identify small molecule antagonists of the TGF-beta/Smad signaling pathway - cell viability counter screen (AID 1346824). Note: nearly all actives have a fitted effect of over 50% in size. The settings on record: SBE-bla HEK293T viability, CellTiter-Glo luminescence; series mostly up to 76.8 µM; viability change, negative = cytotoxic: at the top concentration. An excerpt: U.S. Tox21 Program National Center for Advancing Translational Sciences [NCATS] NIH Chemical Genomics Center [NCGC] U.S. Environmental Protection Agency [EPA] National Institutes of Environmental Health Sciences [NIEHS] National Toxicology Program [NTP] U.S. Food and Drug Administration [FDA] Tox21 Assay Overview: Transforming growth factor beta (TGF-beta) superfamily consists of a large number of structurally related dimeric proteins that act as hormones or local mediators in regulating a wide range of biological functions. This superfamily includes TGF-betas themselves, the bone morphogenetic proteins (BMPs) and the activins. These ligands induce oligomerization of serine/threonine receptor kinases and phosphorylate the cytoplasmic signaling molecules of Smad protein family. CellSensor SBE-bla HEK 293T cell line (Life Technologies, Carlsbad, CA), responsive to TGF-beta was used to screen Tox21 10K compound library for identification of agonists/antagonists of the Smad signaling pathway. This cell line contains a beta-lactamase reporter gene under control of the Smad binding element (SBE) stably integrated into HEK 293T cells. Also cytotoxicity of the compounds was tested in parallel by measuring the cell viability using CellTiter-Glo assay system in the same wells.
Tox21 Assay Protocol Summary: SBE-bla HEK 293T cells were dispensed at 4,000/well in 5 uL of assay medium into black wall/clear-bottom 1536-well plates using a Multidrop Combi (ThermoFisher Scientific, Waltham, MA) dispenser. After the assay plates were incubated at 37 C and 5% CO2 for an overnight, 23 nL of compounds dissolved in DMSO, positive controls or DMSO only was transferred to the assay plate by a Pintool station (Kalypsys, San Diego, CA). Compound transfer was followed by the addition of 1 uL of 0.25 ng/mL TGF-beta1 or assay buffer using two separate tips of Flying Reagent Dispenser (FRD, Aurora Discovery, San Diego, CA). The assay plates were incubated at 37 C and 5% CO2 for 5 hr. One uL of LiveBLAzer B/G FRET substrate (Life Technologies) was added using a Flying Reagent Dispenser (FRD, Aurora Discovery, San Diego, CA) and the plates were incubated at room temperature for 2 hr. Fluorescence intensity (405 nm excitation, 460 nm and 530 nm emissions) was measured using an Envision plate reader (PerkinElmer, Shelton, CT). For cytotoxicity read, 4 uL of CellTiter-Glo reagent (Promega Corporation, Madison, WI) was added to each well of the assay plates using FRD. After 30 min incubation at room temperature, the luminescence intensity was measured using ViewLux plate reader (PerkinElmer).
`COC(=O)Nc1nc2ccccc2[nH]1`: the Potency result was “inactive”. Take `Clc1ccc(C(Cl)(Cl)Cl)cc1`: the Potency result is “inactive”.

On to `Clc1cccc(Cl)c1`, for which the Potency result was “inactive”. For the molecule `CC(C)(C#N)N=NC(C)(C)C#N`, the Potency entry was “inactive”. Take `C[C@]12CC[C@H]3[C@@H](CCC4=CC(=O)CC[C@@H]43)[C@@H]1CC[C@@H]2O`: the Potency entry was “inactive”. For `Cc1cccc(N=Nc2ccc(N(C)C)cc2)c1`, the Potency entry was “inactive”. `COP(=S)(OC)SCn1nnc2ccccc2c1=O`: the Potency result is “inactive”. On the same count and under the same terms, under `CCNCC` stands “inactive”; under `O=NN(c1ccccc1)c1ccccc1`, “inactive”. The same measure, in the same setting: the result for `CCN(CC)C(=O)C(C)Oc1cccc2ccccc12` (stereo not given) reads “inactive”. Regarding `N#Cc1cccnc1`, the Potency entry is “inactive”. On the same count and under the same terms, under `CCCCOCCOC(C)=O` stands “inactive”; under `CC(C)CON=O`, “inactive”; under `CC(C)COC(=O)c1ccccc1C(=O)OCC(C)C`, “inactive”. Still for that read-out and setting: the result for `CCCCCCCCCC(CC)c1ccc(S(=O)(=O)O)cc1` (stereo not given) reads “inactive”; that for `[CH3][Sn]([Cl])([Cl])[Cl]`, “inactive”; that for `c1ccc2c(c1)Nc1ccccc1S2`, “inactive”.

With `Oc1ccc(Cl)cc1Cc1ccccc1`, the Potency result was “inactive”. Still for that read-out and setting: the result for `CS(=O)(=O)NC(=O)c1cc(Oc2ccc(C(F)(F)F)cc2Cl)ccc1[N+](=O)[O-]` reads “inactive”.

With `O=S(=O)(O)C(F)(F)C(F)(F)C(F)(F)C(F)(F)C(F)(F)C(F)(F)C(F)(F)C(F)(F)F`, the Potency result was “inactive”. As to `Cn1c(-c2ccccc2)cc(-c2ccccc2)[n+]1C`, the Potency entry is “inactive”. For the molecule `ClC(Cl)(Cl)Br`, the “viability change, negative = cytotoxic” value was -19.6%.

In the case of `O=[N+]([O-])/N=C1\NCCN1Cc1ccc(Cl)nc1`, the Potency entry is “inactive”. On the same count and under the same terms, the result for `N#CC(c1ccccc1)c1ccccc1` reads “inactive”; that for `CC[n+]1c(-c2ccccc2)c2cc(N)ccc2c2ccc(N)cc21`, “inactive”. Still for that read-out and setting: the result for `CCCCC(C#N)(Cn1cncn1)c1ccc(Cl)cc1` (stereo not given) reads “inactive”; that for `Brc1ccc(Br)cc1`, “inactive”. As to `CCCCOCC1CO1` (stereo not given), the “viability change, negative = cytotoxic” value is -2.28%. `CC(C)Nc1nc(Cl)nc(NC(C)C)n1`: the Potency result was “inactive”. On the same count and under the same terms, the result for `Cc1ccc(N=CN(C)C=Nc2ccc(C)cc2C)c(C)c1` reads “inactive”; that for `CCCCCCCCCc1ccc(O)cc1`, “inactive”. Take `CC(C)(c1ccccc1)c1ccc(O)c(C(C)(C)c2ccccc2)c1`: the Potency is 54.4 µM (active) and 43.6 µM (active). As to `CSc1nc(NC(C)C)nc(NC(C)C)n1`, the Potency entry was “inactive”. Same read-out and setting: under `CC(C)=CC1C(C(=O)OCc2cccc(Oc3ccccc3)c2)C1(C)C` (stereo not given) stands “inactive”.

For `CCCCCCCCCCCCCl`, the Potency entry is “inactive”. Still for that read-out and setting: the result for `CC1CC(=O)O1` (stereo not given) reads “inactive”; that for `O=[N+]([O-])c1ccc(Cl)c([N+](=O)[O-])c1`, 55.8 µM (active) and 34.7 µM (active). Still for that read-out and setting: under `CC1(C)C(C(=O)OC(C#N)c2cccc(Oc3ccccc3)c2)C1(C)C` (stereo not given) stands “inactive”; under `CCOP(=S)(OCC)SCSC(C)(C)C`, “inactive”.

Regarding `[Cl-].[Cl-].[Cl-].[Fe+3]`, the Potency result was “inactive”.

The values are drawn from PubChem BioAssay (Tox21).
